# Screens: PubChem, National Center for Advancing Translational Sciences (NCATS)
# Rows were chosen to be rich in hits. Some 5.4% of all compounds tested hit in one or more screens of this group.
# Gal4-VP16 FLuc – Gal4-VP16 reporter inhibition counter-screen; Drosophila S2 Gal4-VP16 UAS-luciferase, luminescence, 20 h; hit rate 3.5% among 310,000; AID 2546; Potency, µM (highest dose often 53.6 µM), for inactives: at the top dose activity, negative = inhibition, most hits filed as inhibitors;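 also: Gal4-VP16 expression switched on by copper sulfate through the metallothionein promoter; potency is read from the fitted curve at half-maximal effect; % is scaled to controls: 0 for no effect and ±100 for the full control effect; nearly all actives have a fitted effect of over 50% in size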
# p53 reactivation – mutant p53 re-activation in reporter cells; hit rate 0.063% among 320,000; Potency, µM (top dose mostly 92.2 µM), for the others: top-dose activity change, positive = activation, actives largely listed as activators; H1299 p53-A138V BP100-luciferase reporter, luminescence, 24 h; AID 504706; also: potency is read from the fitted curve at half-maximal effect; % of control where 0% means no effect; nearly all actives have a fitted effect of over 45% in size
#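 H1299 (p53-null), stable ts p53-A138V + BP100-Luc; 1000 cells/well, Opti-MEM/10% FBS; cpd 4 pt, 1:5; 24 h, 37 deg C, 5% CO2; detection reagent 10 min RT; luminescence.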
# Six1-Eya2 inh – inhibitors of human Six1/Eya2 interaction; Q15475+O00167; activity change, % (no concentration beside the values); AlphaScreen GST-Six1/His-Eya2 binding, biochemical; stronger effect = lower value; AID 651725; hit rate 0.56% among 360,000; in the data active = activity change below about -65%; inconclusive = mostly about -30% to -63%; also: % is scaled to controls: 0 for no effect and ±100 for the full control effect
#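 Homogeneous AlphaScreen proximity assay pairing GST-Six1 with His-tagged Eya2 (added as 5X mix: 250 nM and 500 nM) in 50 mM Tris pH 8.0, 300 mM NaCl, 1 mM TCEP. Glutathione donor and nickel acceptor beads; 1 h, 37 °C, dark.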
# RORgamma inh – inhibitors of mouse ROR gamma transcriptional activity; hit rate 5.4% among 310,000; P51450; Potency, µM (titrated, usually from 53.6 µM), for the others: at the top dose activity change, negative = inhibition, most hits filed as inhibitors; AID 2551; Drosophila S2 Gal4-RORgamma UAS-luciferase reporter, 20 h; also: potency is read from the fitted curve at half-maximal effect; % is scaled to controls: 0 for no effect and ±100 for the full control effect; nearly all actives have a fitted effect of over 60% in size
# Target sequence (P51450 whole entry, looked up, the tested form may be a part): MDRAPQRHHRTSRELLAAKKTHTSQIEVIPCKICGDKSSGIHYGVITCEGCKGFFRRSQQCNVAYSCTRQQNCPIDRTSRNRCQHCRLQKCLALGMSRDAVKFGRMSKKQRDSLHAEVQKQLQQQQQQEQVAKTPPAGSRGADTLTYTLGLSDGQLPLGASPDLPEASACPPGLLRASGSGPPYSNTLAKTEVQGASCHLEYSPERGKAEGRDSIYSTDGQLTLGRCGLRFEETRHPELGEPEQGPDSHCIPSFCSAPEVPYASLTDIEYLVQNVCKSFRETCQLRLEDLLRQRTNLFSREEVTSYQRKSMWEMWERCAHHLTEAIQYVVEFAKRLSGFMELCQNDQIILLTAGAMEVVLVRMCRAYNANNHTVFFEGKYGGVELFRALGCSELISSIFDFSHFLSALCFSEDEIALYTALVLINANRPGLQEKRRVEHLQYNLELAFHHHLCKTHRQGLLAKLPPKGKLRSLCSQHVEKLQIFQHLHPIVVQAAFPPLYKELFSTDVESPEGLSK
#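 Luminescence from a UAS-regulated Photinus luciferase reporter in stably transfected Drosophila Schneider cells is measured; decreased signal marks ROR gamma inhibition. Fusion expression is induced by 700 uM copper sulfate for 20 hr.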
# CtBP-E1A inh – inhibitors of CtBP/E1A interaction | AlphaScreen GST-E1A/His-CtBP binding, 1536-well; stronger effect = lower value | activity change, % (concentration not given with the values) | hit rate 0.49% among 340,000; in the data active = activity change below about -65%; inconclusive = mostly about -30% to -63%; also: % is scaled to controls: 0 for no effect and ±100 for the full control effect
#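 Homogeneous bead-based format: GST-tagged E1A captured on glutathione donor beads, His-tagged CtBP on nickel acceptor beads; compounds precede bead addition by 2 h at 37 °C.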
# Active calls of the source: *; u = inconclusive; x = no result given; [ ] = dose if it differs, or a comment. Unless noted, calls follow the shape of the dose curve; as a rule, active = well fitted curve in the direction sought with a large enough effect; inconclusive = small, poorly fitted or top-dose-only effect, or another doubt; inactive = no such curve, though single readings can be large; an effect the other way counts as inactive or inconclusive.
SMILES,Gal4-VP16 FLuc,p53 reactivation,Six1-Eya2 inh,RORgamma inh,CtBP-E1A inh
CC(=O)Nc1ccc(S(=O)(=O)NCc2ccccn2)cc1,-22%,-2%,4,4%,-3
CC(C)Cn1c(=S)[nH]c2cc(Cl)ccc21,u,0%,-6,1.6µM*,-13
CCCCCCN1Cc2ccccc2C1,7%,8%,0,-9%,-2
Cc1ccc(C(=O)c2nocc2C(=O)c2cccs2)cc1,u,5%,6,u,3
CCOc1ccc(N(CC(=O)Nc2ccccc2Cl)S(C)(=O)=O)cc1,7%,x,0,3%,x
COC(=O)C1=C(C)NC(=S)NC1/C=C/c1ccccc1 (stereo unspecified),16µM*,-2%,-3,6.3µM*,5
O=C(N/N=C\c1ccc(COc2ccc([N+](=O)[O-])cc2)o1)c1ccc(Cl)cc1,u,-7%,-10,13µM*,-10
O=C(NCc1ccccn1)C1(C(F)(F)F)CC(CCCO)CCCO1 (stereo unspecified),1%,x,x,8%,x
COc1cccc(CN(C)Cc2nc3cc(C(F)(F)F)ccc3c(=O)[nH]2)c1,-19%,0%,-15,2µM*,-8
CCN(CC(=O)NC(C)(C)C)C(=O)c1ccc2c(c1)S(=O)(=O)c1ccccc1C2=O,-4%,1%,-1,1%,-12
COC(=O)c1ccc(-c2nc3cc(Cl)c(N)cc3s2)cc1,-10%[0.365 µM],37%,32,5µM*,8
CCCCC(=O)Nc1nc2ccc(C(=O)OC)cc2s1,u,u,-7,8.9µM*,1
Cc1ccc(NC(=S)Nc2cccc3cnccc23)cc1C,3.2µM*,5%,-4,u,-11
O=C(CNc1ccc(Br)cc1)NNC1=NCCC1,7.1µM*,0%,0,5.6µM*,3
CCC(=O)NC(=S)Nc1ccccc1F,u,1%,10,13µM*,3
CC(C)(C)C(=O)NC(=S)NNC(=O)c1sc2ccccc2c1Cl,0.56µM*,u,-8,0.63µM*,-4
Cc1ccc2c(c1)c1ncnc(N3CCOCC3)c1n2C,4%,u,5,14%,4
COc1ccc(N=C2C(=Nc3ccc(OC)cc3)N(c3ccc(OC)cc3)C(=S)N2C(=O)c2ccc(OC)cc2)cc1,-3%,u,-5,u,-12
COc1ccccc1N1CCN(C(=S)NC(=O)/C=C/c2ccc(F)cc2)CC1,10µM*,9%,-8,3.5µM*,u
Cc1cccc(NC(=S)N(CCN(C)C)C(C)c2ccccn2)c1 (stereo unspecified),-13%,4%,u,11µM*,u
Cc1cc(=O)[nH]c(NN=Cc2cc(Br)ccc2O)n1,x,x,-89*,x,-94*
O=C(/C=C/c1ccccc1Cl)N1CCCN(C(=O)/C=C/c2ccccc2Cl)CC1,-8%,10%,-10,31%,19
O=C(N/N=C/c1ccccn1)c1cccc(S(=O)(=O)Nc2ccccc2Cl)c1,u,-5%,-86*,20µM*,4
C/C(=N\NC(=O)c1ccc(Br)cc1)C1C(=O)c2ccccc2C1=O,3.5µM*,u,-11,4µM*,5
NC(c1csc(Nc2nccc(C(F)(F)F)n2)n1)C1CCCCC1 (stereo unspecified),x,x,1,x,-8
SMILES,Gal4-VP16 FLuc,p53 reactivation,Six1-Eya2 inh,RORgamma inh,CtBP-E1A inh
COc1ccc(NC(=O)c2nc[nH]c2C(=O)N2CCC(C)CC2)cc1,u,-1%,6,13µM*,1
Oc1c(N=NC(=S)Nc2ccccc2F)c2ccccc2n1Cc1ccc(F)cc1,3.5µM*,0%,-11,2.8µM*,0
COc1ccc2nc(NC(=O)c3cnccn3)sc2c1,10µM*,2%,u,u,u
Cn1c(CNC(=O)c2ccco2)nnc1SCC(=O)c1ccc(Br)cc1,-4%,-6%,-3,11%,-14
O=C(NC(=S)N1CCN(c2ccc(C(F)(F)F)cc2[N+](=O)[O-])CC1)c1cccs1,u,4%,-21,0.11µM*,-14
CCOC(=O)c1cnc2ccc(OCC)cc2c1N1CCN(c2ccccc2OC)CC1,12%,1%,-27,-26%,-4
O=C(CCS(=O)(=O)c1ccc(F)cc1)N1CCOCC1,27%,19%,-6,-12%,6
Cn1c(/C=C/c2ccc(Br)cc2)c([N+](=O)[O-])c(=O)n(C)c1=O,-20%,-14%,4,11µM*,-7
